Laboratory results as given in PubChem BioAssay (NCI).
Compounds without any hit were thinned out: in the full panel of roughly 79,000, 15% have a hit. Values without a mark were called inactive. Rule as the data show it: active = growth inhibition above about 70%; inactive = the rest.

Experiment: NCI Yeast Anticancer Drug Screen. Data for the bub3 strain (AID 167)
Settings: S. cerevisiae bub3 mutant strain, at 50.0 µM, active compounds read high
Method in brief: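 Mutant yeast screening strain plus compound; vehicle-treated cultures serve as the 0% inhibition reference.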

Compound | growth inhibition
Cc1[nH]c(=O)nc(N/N=C/c2ccc(Cl)cc2)c1C(=O)Nc1ccc(Cl)cc1 | -34.4%
O=c1cc(-c2ccccc2)oc2c1ccc1c(O)cccc12 | 31.9%
Cc1cc(N=[N+]=[N-])c2cc3c(cc2n1)OCO3 | 5.65%
CC(C)CC(NC(=O)OC(C)(C)C)C(=O)O (stereo not given) | -29.2%
CC1=CC(=O)N2CCN=C2S1 | -3%
CC(=O)NC(C)(C)C1CCC(C)CC1 (stereo not given) | 9.65%
CC1=CC(C)(C)N=C2SC(c3ccc(N)cc3)=NN12 | 18.5%
NCCCc1ccc(C(=O)O)cc1 | 5.85%
CC(=O)OCC1OC(n2cc(F)c(=O)[nH]c2=O)C(OC(C)=O)C1OC(C)=O (stereo not given) | -16.4%
O=c1c(-c2ccccc2)nc2ccccc2n1CC1CCCN2CCCC[C@H]12 (stereo not given in full) | 22.7%
CCN(C(=O)c1ccc([N+](=O)[O-])cc1)C(c1ccccc1)P(=O)(c1ccccc1)c1ccccc1 (stereo not given) | 2.7%
Cc1cccc(-c2c3ccccc3cc3c2ccc2ccccc23)c1 | 8.7%
O=C(Cc1ccc(Cl)cc1)c1ccccc1Cl | -5.65%
O=C1OC(=O)C2C3C=CC(CC3)C12 (stereo not given) | -31.1%
CCN(CC)Cc1cc(Oc2ccc(O)c(CN(CC)CC)c2)ccc1O | 11.6%
O=[N+]([O-])/C=C/c1cn(CCCCCn2cc(/C=C/[N+](=O)[O-])c3ccccc32)c2ccccc12 | 8.35%
CC1CN(N)C(=O)O1 (stereo not given) | 2.6%
O=C1CC(NC(=O)C(F)(F)F)c2c(Br)sc(N3CCNCC3)c21 (stereo not given) | -2.65%
COC(=O)C1(Cc2ccccc2)Cc2ccccc2C1 | 55.4%
CCOC(=O)NN(C(=O)OCC)c1c(NN)n(C)c(=O)n(C)c1=O | 12.4%

Compound | growth inhibition
Cc1ccc(NC2=CC(=O)c3ccccc3C2=O)cc1 | 13.8%
COc1cc2cc[n+]3c(C)c4ccc(OC)c(OC)c4cc3c2cc1OC (tested in a mixture with another compound) | -3.55%
O=C(O)c1ccccc1NCn1c(=S)sc2ccccc21 | 43.8%
COC(=O)Nc1nc2ccc(SC)cc2c(=O)[nH]1 | -17.8%
O=Cc1ccccc1Cl | 10.9%
O=S(=O)(Nc1c(Cl)c(Cl)c(NS(=O)(=O)c2ccccc2)c(Cl)c1Cl)c1ccccc1 | 4.55%
CCCCCCCCOC(=O)Nc1ccc(S(=O)(=O)CC)cc1 | -2.15%
COC(=O)CC1NC(=O)[C@]1(C)[C@H](C)O (stereo not given in full) | -48.4%
O=C1N=C(C=c2ccc(=Cc3[nH]c(=O)[nH]c3O)cc2)C(=O)N1 | 8.35%
CCC1CN2CCc3cc(OC)c(OC)cc3C2CC1CC1c2cc(OC)c(OC)cc2CCN1C(=O)C1CCCN1 (stereo not given) | 7.65%
Nc1ccc(C(=O)O)cc1O | 9.65%
CCCCCCN(C(=O)Oc1ccccc1)C(C#N)c1ccccc1 (stereo not given) | 1.75%
Nc1ccc(-c2ccccc2)cc1[N+](=O)[O-] | 21.1%
Nc1cccnc1NCC(O)c1ccccc1 (stereo not given) | -11.6%
CC(=O)NC1CC2c3ccccc3C1([N+](=O)[O-])c1ccccc12 (stereo not given) | -4.6%
CCC/C=N/NC(=O)CCCCCCCCCCCCCCCCC | 7.7%
O=C(Nc1ccccc1)OC1C(OC(=O)c2ccccc2)OC(COC(=O)c2ccccc2)C1OC(=O)c1ccccc1 (stereo not given) | -9.1%
CC(=O)OCC1COC(C2CC=CCC2C)O1 (stereo not given) | 13.6%
CC(C)=CCC/C(C)=C/CN | 9%
CN(C)C(=O)C1Cc2ccccc2CC1C(=O)N(C)C (stereo not given) | -3.6%

Experiment: NCI Yeast Anticancer Drug Screen. Data for the mlh1 rad18 strain (AID 175)
Settings: S. cerevisiae mlh1 rad18 strain growth inhibition; at 50.0 µM; active compounds read high
Method in brief: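 Read-out is yeast growth inhibition, calculated against vehicle-only controls. The compound was applied to a strain engineered with DNA damage repair alterations.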

Compound | growth inhibition
Cc1[nH]c(=O)nc(N/N=C/c2ccc(Cl)cc2)c1C(=O)Nc1ccc(Cl)cc1 | -12.5%
O=c1cc(-c2ccccc2)oc2c1ccc1c(O)cccc12 | 8.95%
Cc1cc(N=[N+]=[N-])c2cc3c(cc2n1)OCO3 | 14%
CC(C)CC(NC(=O)OC(C)(C)C)C(=O)O (stereo not given) | -16.9%
CC1=CC(=O)N2CCN=C2S1 | -5.75%
CC(=O)NC(C)(C)C1CCC(C)CC1 (stereo not given) | -38.8%
CC1=CC(C)(C)N=C2SC(c3ccc(N)cc3)=NN12 | 28.4%
NCCCc1ccc(C(=O)O)cc1 | 7.75%
CC(=O)OCC1OC(n2cc(F)c(=O)[nH]c2=O)C(OC(C)=O)C1OC(C)=O (stereo not given) | -26.4%
O=c1c(-c2ccccc2)nc2ccccc2n1CC1CCCN2CCCC[C@H]12 (stereo not given in full) | 19.4%
CCN(C(=O)c1ccc([N+](=O)[O-])cc1)C(c1ccccc1)P(=O)(c1ccccc1)c1ccccc1 (stereo not given) | 1.45%
Cc1cccc(-c2c3ccccc3cc3c2ccc2ccccc23)c1 | -2.65%
O=C(Cc1ccc(Cl)cc1)c1ccccc1Cl | 4.4%
O=C1OC(=O)C2C3C=CC(CC3)C12 (stereo not given) | -0.1%
CCN(CC)Cc1cc(Oc2ccc(O)c(CN(CC)CC)c2)ccc1O | -4.4%
O=[N+]([O-])/C=C/c1cn(CCCCCn2cc(/C=C/[N+](=O)[O-])c3ccccc32)c2ccccc12 | -9.8%
CC1CN(N)C(=O)O1 (stereo not given) | -21.9%
O=C1CC(NC(=O)C(F)(F)F)c2c(Br)sc(N3CCNCC3)c21 (stereo not given) | -30.4%
COC(=O)C1(Cc2ccccc2)Cc2ccccc2C1 | 12.2%
CCOC(=O)NN(C(=O)OCC)c1c(NN)n(C)c(=O)n(C)c1=O | -11.5%

Compound | growth inhibition
Cc1ccc(NC2=CC(=O)c3ccccc3C2=O)cc1 | 9.45%
COc1cc2cc[n+]3c(C)c4ccc(OC)c(OC)c4cc3c2cc1OC (tested in a mixture with another compound) | 6.65%
O=C(O)c1ccccc1NCn1c(=S)sc2ccccc21 | 53.9%
COC(=O)Nc1nc2ccc(SC)cc2c(=O)[nH]1 | -29.6%
O=Cc1ccccc1Cl | 13.8%
O=S(=O)(Nc1c(Cl)c(Cl)c(NS(=O)(=O)c2ccccc2)c(Cl)c1Cl)c1ccccc1 | 15.5%
CCCCCCCCOC(=O)Nc1ccc(S(=O)(=O)CC)cc1 | -22.2%
COC(=O)CC1NC(=O)[C@]1(C)[C@H](C)O (stereo not given in full) | -48.9%
O=C1N=C(C=c2ccc(=Cc3[nH]c(=O)[nH]c3O)cc2)C(=O)N1 | 5.7%
CCC1CN2CCc3cc(OC)c(OC)cc3C2CC1CC1c2cc(OC)c(OC)cc2CCN1C(=O)C1CCCN1 (stereo not given) | -3.4%
Nc1ccc(C(=O)O)cc1O | -7%
CCCCCCN(C(=O)Oc1ccccc1)C(C#N)c1ccccc1 (stereo not given) | -20.2%
Nc1ccc(-c2ccccc2)cc1[N+](=O)[O-] | 8.8%
Nc1cccnc1NCC(O)c1ccccc1 (stereo not given) | 10.6%
CC(=O)NC1CC2c3ccccc3C1([N+](=O)[O-])c1ccccc12 (stereo not given) | -3.9%
CCC/C=N/NC(=O)CCCCCCCCCCCCCCCCC | 14.3%
O=C(Nc1ccccc1)OC1C(OC(=O)c2ccccc2)OC(COC(=O)c2ccccc2)C1OC(=O)c1ccccc1 (stereo not given) | -10.5%
CC(=O)OCC1COC(C2CC=CCC2C)O1 (stereo not given) | -7.6%
CC(C)=CCC/C(C)=C/CN | 6.15%
CN(C)C(=O)C1Cc2ccccc2CC1C(=O)N(C)C (stereo not given) | -9.75%
